A selection: hits, their analogues and other compounds. The true share with any hit is near 9.4%.
HTT aggregate: reduces HttQ103-GFP aggregates in PC12 cells; Potency, µM (highest dose often 46.1 µM), for the others: at the top dose activity change, negative = inhibition, usual class: inhibitors; AID 1688; hit rate 1.1% among 220,000; PC12 HttQ103-GFP aggregates, Acumen cytometry, 40 h; also: potency is read from the fitted curve at half-maximal effect; % is scaled to controls: 0 for no effect and ±100 for the full control effect; nearly all actives have a fitted effect of over 60% in size
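Inducible Q103 Huntingtin exon 1–GFP PC12 line, 1500 cells/well in phenol red free DMEM with 5% equine and 5% calf serum. Tebufenozide 100 nM induced expression; compounds titrated; aggregates quantified by cytometry.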
HTT ATP protect: cytoprotection in Huntington HTT-Q103 PC12 cell model; Potency, µM (series often up to 56.4 µM), for inactives: cytoprotection (ATP increase), actives largely listed as activators; PC12 HTT-Q103 induced, cytoprotection, ATP luminescence, 40 h; hit rate 0.14% among 230,000; AID 1471; also: potency is read from the fitted curve at half-maximal effect; % of control where 0% means no effect; nearly all actives have a fitted effect of over 45% in size
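PC12 cells with ecdysone-inducible HTT exon 1 Q103-GFP, induced with 100 nM tebufenozide and co-treated with library compounds in a dose series (1536-well, 1500 cells/well). Cytoprotection read as ATP content by ATPlite luminescence.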
HPGD block: inhibitors of human 15-hydroxyprostaglandin dehydrogenase (HPGD). P15428. purified HPGD, NADH fluorescence kinetic, PGE2 substrate. Potency, µM, without a hit: top-dose activity change, negative = inhibition, usual class: inhibitors. hit rate 4.3% among 150,000. AID 894; active = well fitted inhibition curve with a large enough effect, not every such curve was filed as active; inconclusive = small, poorly fitted or top-dose-only effect, or another doubt; inactive = no such curve, though single readings can be large or run the other way; also: potency is read from the fitted curve at half-maximal effect; % is scaled to controls: 0 for no effect and ±100 for the full control effect
Target sequence (P15428 whole entry, looked up): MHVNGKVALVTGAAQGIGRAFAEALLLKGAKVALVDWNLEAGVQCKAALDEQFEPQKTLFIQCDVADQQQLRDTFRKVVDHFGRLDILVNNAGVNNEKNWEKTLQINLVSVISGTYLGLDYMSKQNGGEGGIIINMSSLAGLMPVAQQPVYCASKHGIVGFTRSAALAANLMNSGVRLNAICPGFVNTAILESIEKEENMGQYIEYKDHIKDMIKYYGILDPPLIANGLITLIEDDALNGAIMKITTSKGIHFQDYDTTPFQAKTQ
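NADH formation kinetics: reaction with 30 uM PGE2 and 1 mM NAD+ (final), 20 nM enzyme, Tris-HCl pH 8 with Tween 20, after 15 min compound preincubation at room temperature. Fluorescence change, last versus first of five reads.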
IMPase inh: cell-permeable inhibitors of inositol monophosphatase (IMPase); CHO-M1 cells, IP1 accumulation, HTRF TR-FRET ratio; inhibition (IP1 accumulation), % at 46.1 µM; 120,000 tested, under 10 active; AID 901; active = well fitted curve in the direction sought with a large enough effect in the signal ratio, not every such curve was filed as active; inconclusive = small, poorly fitted or top-dose-only effect, or a change in a side signal; inactive = no such curve, though single readings can be large or run the other way; the % refers to the signal ratio;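 also: cells stimulated with carbachol in lithium chloride buffer; plate controls were DMSO basal wells for no effect and reference inhibitor wells for full effect; higher means more IMPase inhibition seen as more IP1 and lower FRET ratio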
Target sequence (P97697 whole entry, looked up): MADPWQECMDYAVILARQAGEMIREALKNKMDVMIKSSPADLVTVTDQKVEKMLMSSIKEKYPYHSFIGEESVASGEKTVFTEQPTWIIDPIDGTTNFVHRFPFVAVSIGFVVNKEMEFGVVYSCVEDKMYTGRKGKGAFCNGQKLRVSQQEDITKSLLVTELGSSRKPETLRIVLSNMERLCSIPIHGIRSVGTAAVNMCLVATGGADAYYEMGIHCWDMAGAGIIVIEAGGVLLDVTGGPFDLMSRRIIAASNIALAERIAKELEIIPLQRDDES
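CHO-M1 cells (CHO stably expressing M1 receptor), compound up to 46 uM final, stimulated with carbachol (50 uM as added) in buffer with 50mM LiCl, pH 7.4, 30 min at 37C. Cytosolic IP1 read by TR-FRET; AC50 from Hill fits.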
ALDH1A1 inh: ALDH1A1 (human) enzyme inhibition | P00352 | hit rate 7.3% among 220,000 | Purified ALDH1A1, NADH fluorescence, propionaldehyde substrate | Potency, µM (titrated, usually from 75.3 µM), for the others: top-dose activity, negative = inhibition, actives largely listed as inhibitors | AID 1030; active = well fitted inhibition curve with a large enough effect, not every such curve was filed as active; inconclusive = small, poorly fitted or top-dose-only effect, or another doubt; inactive = no such curve, though single readings can be large or run the other way;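 also: potency is read from the fitted curve at half-maximal effect; plate controls were no enzyme wells and a reference inhibitor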
IMPase Li inh: cell-permeable IMPase inhibitors with lithium potentiation; CHO-M1 cells, IP1 TR-FRET (IP-One), carbachol + lithium; Potency, µM (highest dose often 59.4 µM), inactives show at the highest dose activity, negative = IMPase inhibition, actives largely listed as inhibitors; hit rate 0.35% among 210,000; AID 1457;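 also: IP1 builds up when IMPase is blocked and the TR-FRET signal falls; potency is read from the fitted curve at half-maximal effect; plate controls were basal vehicle for no effect and high inhibitor control for full effect; nearly all actives have a fitted effect of over 50% in size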
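Lithium-sensitised IP1 accumulation assay; M1-expressing CHO cells treated 30 min at 37C with compound. Competitive antibody detection by time-resolved FRET followed a 10 min room-temperature lysis step.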
Active calls of the source: *; ? = inconclusive; . = no result shown; [ ] = dose if it differs, or a comment. Unless noted, calls follow the shape of the dose curve; as a rule, active = well fitted curve in the direction sought with a large enough effect; inconclusive = small, poorly fitted or top-dose-only effect, or another doubt; inactive = no such curve, though single readings can be large; an effect the other way counts as inactive or inconclusive.

SMILES	HTT aggregate	HTT ATP protect	HPGD block	IMPase inh	ALDH1A1 inh	IMPase Li inh
O=C(CSc1nnc(-c2cccc(Cl)c2)o1)N1CCc2ccccc21	.	.	.	0	.	.
c1ccc2sc(SCSc3nc4ccccc4s3)nc2c1	22%[9.22 µM]	-8%[10 µM]	-29%	.	-15%[13.5 µM]	12%
CC(C(=O)NC1CCCC1)N(C(=O)c1snc(C(N)=O)c1N)c1ccc2c(c1)OCCO2 (centres undefined)	17%	-13%	-20%	-1	13µM*	2%[38.3 µM]
CC1CCC(C(=O)NC(C(=O)OCC(=O)c2ccccc2)C(C)C)CC1 (centres undefined)	.	.	.	-2	.	.
COc1ccc(C2NC(=O)NC(C)=C2C(=O)Nc2cc(C)cc(C)c2)c(OC)c1 (centres undefined)	.	.	.	-5	.	.
CC1(C)NC(=O)N(CCOCCOc2ccc3ccccc3c2Br)C1=O	-19%	-6%	-25%	2	-8%	-9%[38.3 µM]
CCN(CC)CCCCn1c(-c2ccccc2)nc2c(N(CCOC)CCOC)nc(C)nc21	.	-14%	?	.	?	17%
CCC(OC(=O)CN1C(=O)C(=O)c2ccccc21)C(=O)Nc1ccc(S(N)(=O)=O)cc1 (centres undefined)	-11%	-15%	.	.	0.089µM*	-3%
CCCCCn1c(CN2CCN(C(=O)OCC)CC2)nc2c1c(=O)[nH]c(=O)n2C	0%	-1%[10 µM]	0%	13	11µM*	0%
Cc1[nH][nH]c(=O)c1C(c1c(C)[nH][nH]c1=O)c1cn(Cc2ccccc2Cl)c2ccccc12	17%	4%[10 µM]	-10%	.	0.45µM*	9%
Cc1ccc(S(=O)(=O)CCC(=O)OCc2ccccc2F)cc1	11%	8%[10 µM]	.	.	?	10%
Cc1cc(C(=O)CSc2nncs2)c(C)n1-c1ccc2c(c1)OCO2	?	-15%[10 µM]	-23%	-8[1.84 µM]	?	11%[38.3 µM]
N#Cc1cccc(NC(=O)N2CCCC3(CCN(C(=O)c4ccco4)CC3)C2)c1	.	-15%	-23%	.	22µM*	20%
COC(=O)c1ccc(-n2c(C)cc(C(=O)CCl)c2C)cc1	?	-20%	.	.	0.45µM*	13%
CN=c1nc(-c2ccccc2)n(-c2ccccc2)s1	.	-2%[1.9 µM]	-26%	14	1.4µM*	25%
CC(C)(C)c1cc(CNC2CS(=O)(=O)C[C@@H]2O)cc(C(C)(C)C)c1O (some centres undefined)	?	-19%[0.074 µM]	-3%	2	13µM*	-11%[38.3 µM]
Cc1[nH]c2ccc(-c3nnc(SCC(=O)c4ccccc4F)o3)cc2c1C	22%	-11%	.	-2	2%	.
NC(=O)c1cc(Cc2ccccc2)sc1NC(=O)c1ccco1	-11%	9%[10 µM]	28µM*	-10	18µM*	-10%[38.3 µM]
CC1=NOC(=O)/C1=C\c1ccc2c(c1)OCO2	4%	-19%	.	.	13µM*	-2%
COc1ccc(NS(=O)(=O)c2cccc(C(=O)O)c2)cc1	-4%	-38%	-14%	?	10%	-8%[38.3 µM]
CC(C)c1ccc(NC(=O)c2cccc(Br)c2)cc1	-12%	-73%	.	.	-3%	4%
COC(=O)Cc1[nH]nc2c1C(c1ccc(O)c(OC)c1)C(C#N)=C(N)O2 (centres undefined)	13%[9.22 µM]	25%[10 µM]	.	.	.	.
Clc1ccc(OCCCn2cncn2)cc1Cl	-3%	4%	-7%	-2	11µM*	3%
COC(=O)C(Cc1c[nH]c2ccccc12)NC(=O)COc1cccc(C)c1 (centres undefined)	.	.	.	0	.	.
CCC(=O)O[C@H](CC(=O)O)C[N+](C)(C)C	.	18%	-1%	0	-6%	7%
SMILES	HTT aggregate	HTT ATP protect	HPGD block	IMPase inh	ALDH1A1 inh	IMPase Li inh
C=CCC1C=CC(Oc2ccc(F)cc2C)C(CO)O1 (centres undefined)	.	11%[10 µM]	.	.	9%[13.5 µM]	.
O=c1cc(-c2ccco2)nc(-c2cccs2)o1	-7%[9.22 µM]	5%	-18%	3	14µM*	-1%[38.3 µM]
Cc1ccc(CNC(=O)CCCn2c(=O)c3ccccc3n(CC(=O)Nc3ccc(C)c(C)c3)c2=O)cc1	.	.	.	-5	.	.
CCOC(=O)c1sc(NC(C)=O)nc1C	-27%	-7%	?	5	?	18%[38.3 µM]
C=CCC(C)(O)c1ccsc1 (centres undefined)	.	23%	-3%	.	6%	-3%
O=c1c2cc(Cl)ccc2nc(-c2ccc([N+](=O)[O-])cc2)n1O	10µM*	-71%	.	.	11µM*	24%
O=C(c1ccco1)N1CCN(S(=O)(=O)Cc2ccccc2Cl)CC1	12%	-44%	.	.	10µM*	0%
Cc1ccc(N2CN=c3s/c(=C\c4cccnc4)c(=O)n3C2)cc1	10µM*	-7%	-21%	-4	17%	-11%[38.3 µM]
CCOC(=O)c1c(NC(=S)Nc2cc([N+](=O)[O-])ccc2OC)sc2c1CCCCC2	-16%	1%[10 µM]	-27%	-8	?	-4%
N#Cc1c(-c2ccco2)nc(SCC(=O)Nc2cccc(Cl)c2)[nH]c1=O	-8%	-24%	18µM*	?	?	10µM*
O=C(NNC(=S)Nc1ccccc1)c1cccc(Br)c1	-2%[9.22 µM]	5%	-7%	4	20µM*	-14%[38.3 µM]
COc1ccc(CN(CCC(c2ccccc2)c2ccc(OC(C)C)cc2)C(=O)CCl)cc1OC (centres undefined)	?	10%[10 µM]	?	.	10µM*	14%
O=c1cc(-c2cccc(O)c2O)oc2ccccc12	.	?	16µM*	10	-3%	24%
COc1cc(C(=O)N/N=C/C2CC=CCC2)cc(OC)c1OC (centres undefined)	-15%	-14%[10 µM]	-10%	.	11µM*	-1%
CCc1ccc(/C=N/N2CCN(c3ccccn3)CC2)cc1	8%[9.22 µM]	10%[10 µM]	.	.	.	.
O=C(c1ccc(CNc2c(N3CCCC3)c(=O)c2=O)cc1)N1CCc2ccccc2C1	?	-7%	3.5µM*	6	10%	18%[38.3 µM]
CN(C)S(=O)(=O)c1ccc(Cl)c(-c2nnc3n2CCCCC3)c1	-26%	-27%	.	.	-2%	8%
CCN(CC(=O)Nc1ccccc1SC)Cc1nc2ccccc2c(=O)[nH]1	22%[9.22 µM]	3%[10 µM]	.	.	.	.
CCCOc1ccc(C(=O)Nc2ccc3oc(-c4ccc5ccccc5c4)nc3c2)cc1	.	.	.	-12	.	.
Cc1ccc2nc(/C(C#N)=C/c3ccc(-c4ccc(F)cc4F)o3)[nH]c2c1	.	.	.	-5	.	.
COc1ccc2nc(C)cc(SCC(=O)N/N=C/c3ccccc3)c2c1	3%	-15%[10 µM]	-18%	.	3%	7%
O=C(CSc1nnc2ccccn12)Nc1ccc(S(=O)(=O)N2CCOCC2)cc1	5%	-31%	.	.	25µM*	15%
Cc1ccc(NS(=O)(=O)c2ccc(NC(=O)C3CCCO3)cc2)cc1 (centres undefined)	?	-2%	-29%	8	22µM*	43%[38.3 µM]

Screening results deposited in PubChem by National Center for Advancing Translational Sciences (NCATS).
